Measured values reported in the supplement of paper PMC9399229.
Where a name gives a salt, the structure may show the parent alone. Whole data set: some 1,900 compounds, median “relative cell viability (CellTiter-Glo), compound plus cabozantinib, relative to the cabozantinib arm (arm median 1.05; reference not stated)” near 1.1, cut for the lowest 2% near 0.15. Only a selection was taken, and the lowest values are over-represented in it overall.

Each compound was assayed on Hep3B (assay: relative cell viability (CellTiter-Glo), compound plus cabozantinib, relative to the cabozantinib arm (arm median 1.05; reference not stated) (fraction); higher = more viable cells (less growth inhibition)). Details: cabozantinib 2 µM; 4 days.
With Fc1cc(-c2cccc3ncc(-c4cnn(C5CCNCC5)c4)nc23)cc(F)c1CN1CCOCC1 the relative cell viability was 1.11. CCOC(=O)C1=C(C)NC(C)=C(C(=O)OC)C1c1cccc(Cl)c1Cl (stereo unspecified) [Felodipine] gave a relative cell viability of 1.11. Work on CN1CCN2c3ncccc3Cc3ccccc3C2C1 (stereo unspecified) [Mirtazapine] yielded a relative cell viability of 1.01. Work on O=C(O[C@H]1CN2CCC1CC2)N1CCc2ccccc2[C@@H]1c1ccccc1 [Solifenacin succinate] yielded a relative cell viability of 1.11. Work on O=C1NC(=O)[C@@H](c2cn3c4c(cccc24)CCC3)[C@@H]1c1c[nH]c2ccccc12 [Tivantinib (ARQ 197)] yielded a relative cell viability of 0.835. In the case of CC(C)n1c(/C=C/C(O)CC(O)CC(=O)O)c(-c2ccc(F)cc2)c2ccccc21 (stereo unspecified) [Fluvastatin Sodium], the relative cell viability is reported as 1.14. CC[C@H]1[C@@H](O)[C@@H]2[C@H](CC[C@]3(C)[C@@H]([C@H](C)CCC(=O)O)CC[C@@H]23)[C@@]2(C)CC[C@@H](O)C[C@@H]12 [Obeticholic Acid] showed a relative cell viability of 1.12. In the case of COc1ccc(-c2ccc3c(N4CCOCC4)nc(N4C[C@@H](C)O[C@@H](C)C4)nc3n2)cc1CO, the relative cell viability is reported as 0.773. Work on CNc1ncnc2c1ncn2[C@@H]1O[C@H](CO)[C@@H](O)[C@H]1O [N6-methyladenosine (m6A)] yielded a relative cell viability of 1.21. In the case of COc1nc(N)nc2c1ncn2[C@@H]1O[C@H](CO)[C@@H](O)[C@@H]1O [Nelarabine], the relative cell viability is reported as 1.17. For COc1ccc(C[C@H](N)C(=O)N[C@H]2[C@@H](O)[C@H](n3cnc4c(N(C)C)ncnc43)O[C@@H]2CO)cc1 [Puromycin 2HCl], the relative cell viability was 0.0197. S=C(NCc1ccc2c(c1)OCO2)N1CCN(c2ncnc3c2oc2ccccc23)CC1 [Amuvatinib (MP-470)] showed a relative cell viability of 1.03. Cc1cnc(Nc2ccc(N3CCN(C)CC3)cc2)nc1Nc1cccc(S(=O)(=O)NC(C)(C)C)c1 showed a relative cell viability of 0.281. C=CC(=O)Nc1cccc(Sc2nc(Nc3ccc(N4CCN(C)CC4)cc3)ncc2Cl)c1 showed a relative cell viability of 0.747. C=CCn1c(=O)c2cnc(Nc3ccc(N4CCN(C)CC4)cc3)nc2n1-c1cccc(C(C)(C)O)n1 showed a relative cell viability of 0.144. In the case of C=CC(=O)Nc1ccc2ncnc(Nc3ccc(OCc4cccc(F)c4)c(Cl)c3)c2c1, the relative cell viability is reported as 0.775. In the case of CCCc1ccc(OCC(=O)N(Cc2nc(-c3cccnc3)no2)C(C)C)cc1, the relative cell viability is reported as 1.16. For C#C[C@]1(O)CC[C@H]2[C@@H]3CCC4=CC(=O)CC[C@@H]4[C@H]3CC[C@@]21C [Norethindrone], the relative cell viability was 1.06. Compound CC1(C)S[C@@H]2[C@H](NC(=O)[C@H](N)c3ccccc3)C(=O)N2[C@H]1C(=O)O [Ampicillin sodium] has a relative cell viability of 1.16. Work on CC1(C)S[C@@H]2[C@H](NC(=O)[C@H](N)c3ccccc3)C(=O)N2[C@H]1C(=O)O [Ampicillin Trihydrate] yielded a relative cell viability of 1.08. For O=C(/C=C/c1ccc(CN(CCO)CCc2c[nH]c3ccccc23)cc1)NO [LAQ824 (Dacinostat)], the relative cell viability was 0.11. Work on OCc1c[nH]c2ccccc12 [Indole-3-carbinol] yielded a relative cell viability of 1.11. O=C(O)CCCc1c[nH]c2ccccc12 [3-Indolebutyric acid (IBA)] was tested, and the relative cell viability was 1.07. For OC[C@H]1O[C@H](O[C@]2(CCl)O[C@H](CCl)[C@@H](O)[C@@H]2O)[C@H](O)[C@@H](O)[C@H]1Cl [Sucralose], the relative cell viability was 1.05. For CN1CCC(CNc2ccc3ncc(-c4cccc(OC(F)(F)F)c4)n3n2)CC1 [SGI-1776 free base], the relative cell viability was 0.976. With COc1cccc2c1c(O)c(C(=O)N(C)c1ccc(C(F)(F)F)cc1)c(=O)n2C [Tasquinimod] the relative cell viability was 1.19. In the case of Cc1cccc(-c2nn3c(c2-c2ccnc4ccc(C(N)=O)cc24)CCC3)n1, the relative cell viability is reported as 0.91. With CC(=O)OCOC(=O)CN(CC(=O)OCOC(C)=O)c1ccccc1OCCOc1ccccc1N(CC(=O)OCOC(C)=O)CC(=O)OCOC(C)=O the relative cell viability was 1.22. In the case of CCc1cc(Nc2nccc(-c3c(-c4ccc(OC)c(C(=O)Nc5c(F)cccc5F)c4)nc4ccccn34)n2)c(OC)cc1N1CCC(N2CCN(S(C)(=O)=O)CC2)CC1, the relative cell viability is reported as 1.32. CCOC(=O)C1=C(N)Oc2ccc(Br)cc2C1C(C#N)C(=O)OCC (stereo unspecified) gave a relative cell viability of 1.02. In the case of CC(C(=O)O)c1ccc(C(=O)c2cccs2)cc1 (stereo unspecified) [Suprofen], the relative cell viability is reported as 1.11. Work on COc1ccc(C[C@H](NC(=O)[C@H](C)NC(=O)CN2CCOCC2)C(=O)N[C@@H](Cc2ccccc2)C(=O)[C@@]2(C)CO2)cc1 yielded a relative cell viability of 0.23. With O=C(O)c1cc(C(F)(F)F)ccc1N1CC[C@H](OCc2ccccn2)C1 the relative cell viability was 0.958. CCN1C[C@H](C)n2c(c(O)c3c(=O)n(Cc4ccc(F)c(Cl)c4)nc(C(=O)NC)c32)C1=O gave a relative cell viability of 1.14. Cc1cccc(C)c1NC(=O)C1CCCCN1C (stereo unspecified) [Mepivacaine HCl] gave a relative cell viability of 1.03. COc1ccc(S(=O)(=O)N(CCO)c2ccccc2CN(C)C/C=C/c2ccc(Cl)cc2)cc1 [KN-93 Phosphate] was tested, and the relative cell viability was 1.14. CC(C)C(=O)Oc1ccc(CO)cc1[C@H](CCN(C(C)C)C(C)C)c1ccccc1 [Fesoterodine Fumarate] showed a relative cell viability of 1.1. With C[C@@H](CN1CC(=O)NC(=O)C1)N1CC(=O)NC(=O)C1 [Dexrazoxane HCl (ICRF-187, ADR-529)] the relative cell viability was 1.1. For CN1CCN(CCOc2cc(OC3CCOCC3)c3c(Nc4c(Cl)ccc5c4OCO5)ncnc3c2)CC1 [Saracatinib (AZD0530)], the relative cell viability was 1.09. Cn1cc(/C=C2\C(=O)Nc3cccnc32)c2ccccc21 gave a relative cell viability of 1. With CC(=O)S[C@@H]1CC2=CC(=O)CC[C@]2(C)[C@H]2CC[C@@]3(C)[C@@H](CC[C@@]34CCC(=O)O4)[C@H]12 [Spironolactone] the relative cell viability was 1.1. Compound COc1cc(F)c(F)c(Nc2ccc(I)cc2F)c1NS(=O)(=O)C1(C[C@H](O)CO)CC1 [Refametinib (RDEA119, Bay 86-9766)] has a relative cell viability of 0.196. With Cn1c(=O)c2c(ncn2CC(O)CO)n(C)c1=O (stereo unspecified) [Dyphylline] the relative cell viability was 1.22. With Cn1c(=O)c(F)c(Nc2ccc(I)cc2F)c2c(=O)n(C[C@@H](O)CO)cnc21 the relative cell viability was 0.14. CC1=C(C(=O)OC2CCCCC2)C(c2ccc([N+](=O)[O-])cc2)C2=C(CC(C)(C)CC2=O)N1 (stereo unspecified) gave a relative cell viability of 1.31. With Cc1c(OCC(F)(F)F)ccnc1C[S+]([O-])c1nc2ccccc2[nH]1 (stereo unspecified) [Lansoprazole] the relative cell viability was 1.2.
